A short description of test [1]: OV-SAHO Cancer Cell Toxicity qHTS against the NCATS CANVASS Library (AID 1347348). Note: nearly all actives have a fitted effect of over 55% in size. Note: potency is the fitted concentration of half-maximal effect. In short, it runs like this: (§1)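 Per well, 1000 cells; exposure 72 h with compound at 11 final concentrations; readout CellTiter-Glo luminescence.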
Background: In qHTS, concentration-response curves come from the screen itself.

The nature of test [2]: UWB1.289-WTBRCA1 Cancer Cell Toxicity qHTS against the NCATS CANVASS Library (AID 1347354). In outline:
(§2)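 qHTS cytotoxicity: compounds tested in 11 concentrations on 1000 seeded cells per well over 72 h; bortezomib served as control; signal from CellTiter-Glo luminescence.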

A short description of test [3]: qHTS for Antimalaria activity screened against the NCATS CANVASS Library (AID 1347380). Note: nearly all actives have a fitted effect of over 40% in size. Note: potency is the fitted concentration of half-maximal effect. In short, it runs like this: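 Growth inhibition of asexual erythrocytic P. falciparum Dd2 was quantified by SYBR Green DNA staining. Cultures grew 72 h with compound (11-point series) in hypoxic gas at 37C; lysis and staining lasted 18 h.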
The nature of test [4]: qHTS assay for small molecule disruptors of mitochondrial membrane potential screened against the NCATS CANVASS Library (AID 1347389). Note: nearly all actives have a fitted effect of over 60% in size. Note: potency is the fitted concentration of half-maximal effect. In short, it runs like this: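 Compounds tested in 11-point qHTS series on HepG2 cells for 1 hr; membrane-potential dye added for 30 min at 37C. Lower red-to-green ratio indicates loss of potential.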
Test [5] in a line: qHTS for activators of dead-cell proteases activity screened against the NCATS CANVASS Library (AID 1347392).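 Note: luminescence from protease leaking out of membrane-damaged cells cleaving impermeant substrate; rising signal means more cytotoxicity.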 In short, it runs like this: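 HepG2 cells (2000/well) attached 18 h at 37C, then exposed 5 h to compounds (11-point qHTS). Dead-cell protease activity read as luminescence from cell-impermeant AAF-aminoluciferin substrate after 15 min at room temperature.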
Test [6] can be described thus: U-118MG Cancer Cell Toxicity qHTS against the NCATS CANVASS Library (AID 1347351). In outline:
as §1

Test [7] is described as follows: KB-3-1 Cancer Cell Toxicity qHTS against the NCATS CANVASS Library (AID 1347366). Note: nearly all actives have a fitted effect of over 75% in size. In short, it runs like this:
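Cytotoxicity toward KB-3-1 cells (500/well, DMEM + 10% FBS) was scored by CellTiter-Glo luminescence following 72 hr exposure at 37C, with bortezomib titrated as control.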

Test [8] in a line: qHTS for Hypoxia signaling pathway (HIF-1) agonists against the NCATS CANVASS Library (AID 1347375). In short, it runs like this:
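Inducers of HIF-1 signaling were detected in ME-180 cells bearing an HRE-driven beta-lactamase reporter after 17 h compound exposure. Activity came from CCF4-AM FRET emission ratio (460/530 nm) in qHTS format.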

Test [9] in a line: Vero-766 cells viability qHTS against the NCATS CANVASS Library: Counterscreen for Zika virus inhibition assay (AID 1347394). Note: series mostly up to about 46 µM; nearly all actives have a fitted effect of over 60% in size. In outline:
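Counterscreen for toxicity: Vero 766 cells exposed 72 h to an 11-point compound series, viability by CellTiter-Glo.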

Test [10] in a line: UWB1.289 Cancer Cell Toxicity qHTS against the NCATS CANVASS Library (AID 1347347). Note: nearly all actives have a fitted effect of over 60% in size. In outline: as §1
Test [11] can be described thus: COV-362 Cancer Cell Toxicity qHTS against the NCATS CANVASS Library (AID 1347352). Note: series mostly up to about 38 µM. In short, it runs like this: as §2
The nature of test [12]: Viability qHTS for inhibitors of the SERCaMP assay screened against the NCATS CANVASS Library (AID 1347400). Note: series mostly up to about 92 µM; nearly all actives have a fitted effect of over 70% in size. In outline:
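Cytotoxicity counter-screen: ATP content (CellTiter-Glo luminescence) of SH-SY5Y-GLuc SERCaMP MJH297 cells after 48 h at 37C with compounds in an 11-point qHTS series.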

Test [13] is described as follows: HEK293 24hr Apoptosis Induction qHTS against the NCATS CANVASS Library (AID 1347359). In short, it runs like this: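 HEK293 cells (500/well, DMEM + 10% FBS) were exposed to compounds in an 11-point series for 24 hours at 37 degrees C, then caspase-3/7 activity was read by Caspase-Glo DEVD luciferase luminescence after 15 min.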

Experimental findings from PubChem BioAssay (NCATS) are described below.

Results filed as inconclusive are left out. Activity calls are given as the source filed them. Calls come from the whole dose curve; as a rule, active = well fitted curve in the direction sought with a large enough effect; inconclusive = small, poorly fitted or top-dose-only effect, or another doubt; inactive = no such curve, though single readings can be large; an effect the other way counts as inactive or inconclusive.

Regarding `O=C1CCC(=O)N(O)CCCCCNC(=O)CCC(=O)N(O)CCCCCNC(=O)CCC(=O)N(O)CCCCCN1`, the Potency is 11.8 µM (active) in test [1] and 4.72 µM (active) in test [3]. The Potency result in test [2], in test [4] and in [5] was “inactive” in each case.

Take `C=C[C@]1(C)CC[C@@H]([C@H](C)C(=O)/C=C/C(C)(C)O)O1`: the Potency result in test [6], in test [7], in test [3] and in test [9] was “inactive” each time. Moreover, the call in test [8] was inactive.

As for `COc1cc2ccc(=O)oc2c(O)c1O[C@@H]1O[C@H](CO)[C@@H](O)[C@H](O)[C@H]1O`, the Potency entry in test [10], in test [6], in [11], in [2], in test [7] and in test [4] was “inactive” each time. Also, the Potency entry in test [5], in test [9] and in test [12] was “inactive” throughout. In [8], the compound was called inactive.

In the case of `O=C1c2c(O)cc(O)cc2OC(c2ccc(O)cc2)C1O` (stereo unspecified), the Potency entry in test [10], in test [1], in [6], in test [7], in test [5] and in test [9] was “inactive” in each case. In addition, the Potency entry in test [12] was “inactive”. Besides, the call in test [8] was inactive. Besides, the results for the Potency in test [3] and in test [4] were 0.0053 µM (active) and 11.7 µM (active), respectively.

As to `CN1CCc2cc3c(c4c2C1(C)C(=O)c1cc(O)ccc1-4)OCO3` (stereo unspecified), the Potency entry in [13], in [5] and in test [9] was “inactive” throughout.

As to `COc1cc2c(cc1OC)[C@@H](c1ccc3c(c1)OCO3)C(C)[C@@H](C)C2=O` (stereo partly specified), the Potency result in test [1], in test [6], in [11], in test [2], in test [13] and in test [7] was “inactive” throughout. Also, the Potency result in test [5], in [9] and in [12] was “inactive” in each case.

Turning to `COc1ccc([C@@H]2c3cc4c(cc3C(=O)C(C)C2C)OCO4)cc1OC` (stereo partly specified), the Potency result in test [10], in test [1], in [6], in test [2], in test [7] and in [4] was “inactive” each time. Moreover, the Potency result in test [9] and in test [12] was “inactive” throughout. For the same compound, the compound was called inactive in test [8].

As to `C[C@H]1CCC2(OC1)O[C@H]1C[C@H]3[C@@H]4CC(=O)[C@]5(O)C[C@H](O)CC[C@@]5(C)[C@H]4CC[C@@]3(C)[C@H]1[C@H]2C` (stereo partly specified), the Potency entry in [1], in test [6], in [13], in [7] and in [5] was “inactive” in each case.
